# bCat KO growth = beta-catenin-lacking colon tumor cell growth suppression | AID 818 | HCT116 beta-catenin knockout viability, CellTiter-Glo, 60 h; active compounds read low | actives 1.5% (n = 140,000) | viability, % at 10 µM;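 active = viability at or under a set limit, the compound median less 4 SD, cut at about 6% in these data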;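 also: 0% = Hyamine 1622 control at 20 µM and 100% = untreated cell control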
# Insulin prom inh = TRM-6 insulin promoter activity inhibition; TRM-6 cells (human fetal islet line), insulin promoter-eGFP reporter, imaging; reporter expression induced with tamoxifen; inhibition, % at 2 µM; actives 0.9% (n = 130,000);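 active = inhibition above the mean plus 3 SD, with well images judged a real hit on visual review, cut at about 60% in these data, passing the limit was not always enough; inconclusive = inhibition over the cutoff but images rejected on review; inactive = inhibition not above the cutoff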
# Autophagy HCS = autophagy modulation, high-content screen; actives 0.98% (n = 190,000); MEF GFP-LC3 puncta imaging; test concentration mostly 10 µM; calls only at 10 µM (by protocol);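 active = percentage of spot-positive cells more than 3 SD above its plate mean, without a fluorescence outlier flag or 80% toxicity; inconclusive = no clear call, values can overlap the other calls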;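 also: spot-positive cell cutoff set from DMSO-treated cells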
# Lmaj promast = reduces viability of Leishmania major promastigotes; actives 9% (n = 200,000); inhibition, % at 10 µM; AID 1063; resazurin fluorescence viability; in the data active = inhibition above about 50%;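 also: promastigotes grown with compound for 44 hours at 28 °C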
# Ins promoter up = MIN6 insulin promoter up-regulation; MIN6 insulin promoter-GFP reporter, high-content imaging; active compounds read high; z-score at 5 µM; actives 0.3% (n = 190,000); AID 1625;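 active = z-score above 3 at 5 µM with at least 500 cells counted in the well; inconclusive = wells under 500 cells, flagged as cytotoxic or low count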
# HCT116 PTEN-null = suppresses growth of cells with PTEN deletion. viability, % at 10 µM. HCT116 PTEN-null viability, CellTiter-Glo, 60 h; active compounds read low. actives 1.2% (n = 140,000);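 active = viability at or below a set limit, 4 SD under the median of all tested compounds, cut at about 3.7% in these data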;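 also: PTEN knockout HCT116 line with beta catenin targeted HCT116 as companion control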
# * hit, by the source's call; i = inactive; ? = inconclusive; · = not tested or not shown; + = active, no number. An excerpt weighted towards active compounds, which were near 9.6% of everything screened.
SMILES,bCat KO growth,Insulin prom inh,Autophagy HCS,Lmaj promast,Ins promoter up,HCT116 PTEN-null
Cc1sc(NC(=O)COc2ccccc2)c(C#N)c1-c1ccccc1,91.5,29.6,i,56.5*,-0.2,91.8
N#CC1=C(N)N2C(=C(C#N)C1c1ccccc1)Sc1ccccc12 (centres undefined),89.9,·,+,0.2,·,91.0
N#C/C(=N\Nc1cccc(Cl)c1)C(=O)c1ccccc1,52.1,·,i,-5.6,0.62,54.5
Fc1ccc(-c2nc(-c3cccs3)[nH]c2-c2ccc(F)cc2)cc1,64.5,13.9,i,98.6*,-0.41,59.7
O=c1[nH]nc(-c2ccccc2)c2ccccc12,·,·,·,·,0.36,·
O=C(C[n+]1cc(-c2ccc(F)cc2)n2c1CCC2)Nc1nc(-c2ccccc2)cs1,88.2,6.9,i,80.8*,0.48,85.0
COc1ccc(NC(=S)N2CCN(C/C=C/c3ccccc3)CC2)cc1,84.5,·,i,85.6*,0.47,87.6
COCCn1c(C)cc(C2=NNC(=Nc3ccccc3)SC2)c1C,30.0,-10.5,i,5.3,-0.74,21.5
COc1ccccc1NC(=O)C1=C(C)Nc2ncnn2C1c1cccs1 (centres undefined),108.6,11.8,i,3.5,0.11,91.2
OC(COc1ccc(CNCCc2ccccc2F)cc1)CN1CCCCC1 (centres undefined),·,·,i,78.5*,0.24,·
O=C(N/N=C/c1cn(-c2ccccc2)nc1-c1ccc([N+](=O)[O-])cc1)c1ccncc1,·,·,·,·,-0.26,·
CCOC(=O)c1c(NC(=O)COC(=O)Cn2cnc3ccccc32)sc(C)c1C,79.3,·,i,-3.9,-0.04,74.8
CC(=O)NC(Cc1ccccc1F)C(=O)NC1CCN(c2ncccc2[N+](=O)[O-])CC1 (centres undefined),·,·,i,-7.8,-0.77,·
CCOC(=O)C1=C(N)Oc2ccc3ccccc3c2C1c1cccnc1 (centres undefined),71.4,-332.6,i,98.4*,0.06,72.5
O=C(N/N=C/c1cccc([N+](=O)[O-])c1)c1cnccn1,101.5,6.2,i,2.1,0.01,94.6
COc1cc(CNC2CCCCCCC2)cc(Br)c1OCC#N,52.8,-42.9,i,75.1*,-0.28,54.2
CCN(CC)c1ccc2c(C)c(CN3CCOCC3)c(=O)oc2c1,77.2,·,i,100.2*,0.1,86.6
Oc1c(C(Nc2nccs2)c2ccc(C(F)(F)F)cc2)ccc2cccnc12 (centres undefined),·,·,i,99.9*,·,·
O=C(NCc1cccnc1)/C(=C\c1ccc(-c2ccc(Br)cc2)o1)S(=O)(=O)c1ccccc1,1.6*,3.7,i,100.4*,-1.59,0.9*
Cc1ccc(C)c(OCC(O)CN2CCCCC2C)c1 (centres undefined),88.9,·,i,91.3*,-0.47,85.1
CCC1(C)Cc2ccccc2-c2nc(-c3ccccc3)oc(=O)c21 (centres undefined),84.0,6.7,i,4.5,-0.61,85.2
Cc1ccc(NS(=O)(=O)c2cc(NC(=O)c3ccc4c(c3)NC(=O)CS4)ccc2C)c(C)c1,·,·,i,64.0*,-2.84,·
c1ccc(CN2C3=NCCN3c3ccccc32)cc1,96.3,-16.7,i,-6.3,-0.43,95.9
CC(C)c1ccc(CNCc2ccccc2)cc1,84.6,33.3,i,79.9*,·,87.2
COc1ccc(C(=O)c2coc3ccc(O)c(CN4CCCC4)c23)cc1,73.2,·,i,7.2,-1.03,68.5
SMILES,bCat KO growth,Insulin prom inh,Autophagy HCS,Lmaj promast,Ins promoter up,HCT116 PTEN-null
COc1ccc(C(=O)NNC(=O)CN2CCC(n3nnc4cc(C(F)(F)F)ccc43)CC2)cc1,92.3,·,i,-8.4,0.85,92.4
O=C(c1cccc(C(F)(F)F)c1)C1CCCN(Cc2cccc(OCCO)c2)C1 (centres undefined),·,·,i,8.3,1.25,·
CC1=C(C(=O)Nc2ccccc2)C(c2cccnc2)n2nc(-c3cccnc3)nc2N1 (centres undefined),93.5,·,i,14.4,0.23,104.1
O=c1c2ccccc2n(CC(O)CN2CCCCC2)c2ccccc12 (centres undefined),·,·,·,·,0.07,·
CC(NC(=O)OCc1ccccc1)C(=O)NCC(=O)NC(Cc1ccc(OC(C)(C)C)cc1)C(=O)OC(C)(C)C (centres undefined),87.6,-6.9,i,52.7*,·,84.7
CCOC(=O)C1=C(C)Nc2ccccc2N=C1NC(=O)/C=C/c1ccc(OC)cc1OC,·,-41.2,i,80.1*,-0.86,·
O=C(O)CCNS(=O)(=O)c1ccccc1Br,·,-26.7,i,1.7,·,·
Cn1ccnc1Sc1nc(Nc2cccc(Cl)c2)nc(N2CCOCC2)n1,60.4,15.6,i,27.1,·,50.5
COc1ccc(C(=O)C2CCCN(Cc3nc4ccccc4nc3C)C2)cc1OC (centres undefined),·,·,i,79.5*,-0.14,·
COc1ccc2nc(NC(=O)CN(c3ccc(C)cc3)S(=O)(=O)c3c(C)nn(C)c3C)sc2c1,61.5,·,i,80.5*,1.23,59.8
N=c1oc2ccc3ccccc3c2cc1-c1nnc2n1CCCCC2,75.6,28.6,i,2.1,-0.24,80.7
C=CCOC(=O)C1=C(C)OC(N)=C(C#N)C1c1ccco1 (centres undefined),·,·,·,·,-0.1,·
COc1ccc(/C=C/C(=O)c2ccccc2)cc1COc1ccccc1F,7.4,43.3,i,62.1*,·,5.4
Cc1ccnc(NC(=O)C2CCN(S(=O)(=O)c3cccc4nonc34)CC2)c1,88.3,·,i,98.5*,-0.33,87.9
CCOC(=O)CN1C(=O)S/C(=C/c2ccc3c(c2)n(C)c(=O)n3C)C1=O,75.6,-75.0,i,68.6*,1.08,77.1
CCN1CCN(CCOc2cccc(Oc3ccccc3)c2)CC1,·,·,i,95.1*,-0.04,·
N#C/C(C(=O)NCc1ccccc1)=C1/N=C(NC(=O)c2ccco2)c2ccccc21,·,·,·,·,0.15,·
COc1ccc(NC(=O)c2sc3nc(-c4cccnc4)ccc3c2N)cc1OC,·,·,·,·,-0.43,·
CC(=O)c1cccc(NC(=O)CC2S/C(=N/N=C/c3ccccc3)NC2=O)c1 (centres undefined),·,·,i,-4.3,·,·
C=CCSc1nc(N)c2c(C)c(C)sc2n1,89.1,·,i,13.2,·,86.8
COc1ccc(-c2cc(C(=O)Nc3nc4c(C)cccc4s3)c3ccccc3n2)cc1OC,72.0,20.7,i,11.2,-0.11,62.2
O=C(NNC(=O)C1CC(c2cccnc2)=NO1)Nc1ccccc1F (centres undefined),·,20.0,i,-5.5,-0.64,·
CC(C)C(=O)Nc1nnc(CSCc2ccccc2F)s1,100.0,18.5,i,91.0*,0.3,102.6
O=S(=O)(NCC(c1cccnc1)N1CCN(c2ccccc2F)CC1)c1cccs1 (centres undefined),83.0,·,i,78.5*,2.6,94.4
CC(C)(CO)NCc1ccccc1OCC(=O)Nc1ccccc1,96.3,-196.6,i,49.0,-0.03,94.3

# High-throughput results (PubChem BioAssay)
